In one assay the test system is MCC-13. The assay is described as follows: qHTS assay to identify novel small-molecules to repurpose for Merkel cell carcinoma treatment (AID 1296009). Also: nearly all actives have a fitted effect of over 60% in size. To be noted: MCC and control cell lines, CellTiter-Glo viability, 72 h; series mostly up to 46 µM. An outline of the steps: (§1)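 Cells were incubated with compound for 72 hr at 37 degree celsius before CellTiter-Glo addition. Luminescence was normalized with no-cell wells as full cytotoxicity and DMSO as baseline.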
In general terms: In qHTS, concentration-response curves come from the screen itself.

Another assay has as its system MCC-26. Described as above. To be noted: MCC and control cell lines, CellTiter-Glo viability, 72 h; series mostly up to 46 µM. An outline of the steps:
as §1
(In general: Cellular ATP, detected with luciferase, serves as a proxy for viable cell number.)

For the next assay, the system named is MKL-1. The description is as above. The note with it: MCC and control cell lines, CellTiter-Glo viability, 72 h; series mostly up to 46 µM. An outline of the steps: as §1
A further assay concerns MKL-2. The assay is described as above. The note with it: MCC and control cell lines, CellTiter-Glo viability, 72 h; series mostly up to 46 µM. An outline of the steps: as §1
Another assay deals with WaGa. The description is as above. To be noted: MCC and control cell lines, CellTiter-Glo viability, 72 h; series mostly up to 46 µM. An outline of the steps:
as §1

A further assay relates to C33A. The assay is described as follows: Primary qHTS to identify gynecologic anti-cancer compounds using libraries of approved drugs and bioactive compounds (AID 1345084). Also: nearly all actives have a fitted effect of over 55% in size. To be noted: Gynecologic cancer cell panel viability, ATPlite luminescence, 48 h; series mostly up to 57.5 µM. An outline of the steps: (§2)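 48 h compound exposure at 37 C, 5% CO2; five-point qHTS. ATPlite luminescence readout of cell ATP.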

The test system of the next assay is UISO. Put plainly: qHTS assay to identify novel small-molecules to repurpose for Merkel cell carcinoma treatment (AID 1296009). Also: nearly all actives have a fitted effect of over 60% in size. The note with it: MCC and control cell lines, CellTiter-Glo viability, 72 h; series mostly up to 46 µM. In outline: as §1
For another assay, the system named is CAOV3. The assay is described as follows: Primary qHTS to identify gynecologic anti-cancer compounds using libraries of approved drugs and bioactive compounds (AID 1345084). Also: nearly all actives have a fitted effect of over 55% in size. The note with it: Gynecologic cancer cell panel viability, ATPlite luminescence, 48 h; series mostly up to 57.5 µM. In outline:
as §2

The subject of a further assay is NIH3T3. Put plainly: qHTS assay to identify novel small-molecules to repurpose for Merkel cell carcinoma treatment (AID 1296009). Also: nearly all actives have a fitted effect of over 60% in size. The note with it: MCC and control cell lines, CellTiter-Glo viability, 72 h; series mostly up to 44.8 µM. In outline:
as §1

In PubChem BioAssay (NCATS) one finds Potency and outcome data, which are given here for 25 molecules.

“And” between values parts separate entries of the source, which are not always exact repeats. Identical values can stand only once. Inconclusive results are not listed. Some structures have more than one record in an assay (separate samples or runs), and their calls can disagree. The source made the active and inactive calls. Calls follow the shape of the dose curve; as a rule, active = well fitted curve in the direction sought with a large enough effect; inconclusive = small, poorly fitted or top-dose-only effect, or another doubt; inactive = no such curve, though single readings can be large; an effect the other way counts as inactive or inconclusive.
Potency is read from the fitted curve at half-maximal effect.

Consider `CN(C)CCCN1c2ccccc2CCc2ccc(Cl)cc21`, for which the Potency entry with MCC-13, with MCC-26, in the assay with MKL-1 and with C33A was “inactive” in each case. In addition, the Potency in the assay with MKL-2 and in the assay on WaGa was 18.7 µM (active) each time.

Regarding `O=C1c2c(O)ccc(O)c2C(=O)c2c(NCCNCCO)ccc(NCCNCCO)c21`, the Potency was 935 nM (active) and 750 nM (active) in the assay with MCC-13; 1.87 µM (active) and 596 nM (active) with MCC-26; 105 nM (active) and 6 nM (active) in the assay on MKL-1; 0.006 µM (active) in the assay on MKL-2; 526 nM (active) and 668 nM (active) with UISO; 74.3 nM (active) and 4.7 nM (active) in the assay with WaGa. In addition, the Potency was 2.51 µM (active) in the assay with C33A and 3.16 µM (active) in the assay with CAOV3.

For `CN1C(C(=O)Nc2ccccn2)=C(O)c2ccccc2S1(=O)=O`, the Potency result with MCC-13, with MCC-26, in the assay with MKL-2, in the assay on UISO, with C33A and with CAOV3 was “inactive” in each case. The Potency entry in the assay on MKL-1 is “inactive and 10.5 µM (active)”; in the assay on WaGa it was “inactive and 16.6 µM (active)”.

For the molecule `CN(C)c1nc(N(C)C)nc(N(C)C)n1`, the Potency entry in the assay with MCC-13, in the assay on MCC-26, with MKL-1, in the assay on MKL-2, in the assay on UISO and with WaGa was “inactive” throughout. Besides, the Potency entry in the assay on C33A and in the assay on CAOV3 was “inactive” each time.

Regarding `COc1ccc(CCN(C)CCCC(C#N)(c2ccc(OC)c(OC)c2)C(C)C)cc1OC` (stereo not drawn), the Potency result in the assay on MCC-13, in the assay on MCC-26, in the assay with MKL-1, in the assay on MKL-2, in the assay with UISO and in the assay with WaGa was “inactive” each time. Also, the Potency entry in the assay with C33A and in the assay on CAOV3 was “inactive” in each case.

Regarding `Cc1cn([C@H]2C=C[C@@H](CO)O2)c(=O)[nH]c1=O`, the Potency result with MCC-13, with MCC-26, in the assay on MKL-1, in the assay with MKL-2, with UISO and in the assay on WaGa was “inactive” each time. Besides, the Potency result in the assay on C33A and in the assay with CAOV3 was “inactive” each time.

Turning to `Clc1ccc(C(c2ccccc2Cl)C(Cl)Cl)cc1` (stereo not drawn), the Potency result in the assay with MCC-13, in the assay with MCC-26, with MKL-1, with MKL-2, in the assay with UISO and in the assay on WaGa was “inactive” in each case. The Potency result in the assay with C33A and in the assay with CAOV3 was “inactive” throughout.

Consider `CCCNCC(O)COc1ccccc1C(=O)CCc1ccccc1` (stereo not drawn), for which the Potency result in the assay with MCC-13, in the assay with MCC-26, in the assay with MKL-1, with MKL-2, with UISO and in the assay on WaGa was “inactive” in each case. The Potency entry with C33A was “inactive”.

In the case of `CC(C(=O)O)c1cccc(C(=O)c2ccccc2)c1` (stereo not drawn), the Potency entry with MCC-13, in the assay on MKL-1, with MKL-2, in the assay with UISO and in the assay on WaGa was “inactive” in each case. The molecule was called inactive with NIH3T3.

Regarding `O=c1c(-c2ccc(O)cc2)coc2cc(O)cc(O)c12`, the Potency result with MCC-13, in the assay with MCC-26, with MKL-1, with MKL-2, in the assay with UISO and in the assay with C33A was “inactive” throughout. Further, in the assay on WaGa, the Potency entry was “inactive and 26.6 µM (active)”.

Turning to `CN1CCC(=C2c3ccccc3C=Cc3ccccc32)CC1`, the Potency result in the assay on MCC-13, with MKL-1, with UISO and with C33A was “inactive” in each case. Moreover, the values for the Potency in the assay with MKL-2 and in the assay on WaGa were 16.8 µM (active) and 26.6 µM (active), respectively. Further, the molecule was classed as inactive in the assay with NIH3T3.

For the molecule `OCCN1CCN(CCCN2c3ccccc3Sc3ccc(C(F)(F)F)cc32)CC1`, the Potency entry with MCC-13, in the assay on MCC-26, in the assay with UISO, in the assay on C33A and in the assay on CAOV3 was “inactive” each time. In addition, the Potency in the assay with MKL-1 is 21.1 µM (active); in the assay on MKL-2 it was 20.9 µM (active) and 21.1 µM (active); in the assay on WaGa it was 20.9 µM (active).

Consider `Cn1c(=O)c2c(ncn2C)n(C)c1=O`, for which the Potency entry in the assay with MCC-13, in the assay with MCC-26, with MKL-1, with MKL-2, in the assay on UISO and in the assay on WaGa was “inactive” in each case. The Potency result with C33A is “inactive”.

As for `CC1(CN2CCC(n3c(=O)[nH]c4ccccc43)CC2)OCc2ccccc2-n2cccc21` (stereo not drawn), the Potency result in the assay on MCC-13, with MCC-26, with MKL-1, in the assay on MKL-2, with UISO and in the assay with WaGa was “inactive” throughout. The Potency result in the assay on C33A is “inactive”.

In the case of `CC(C)(Oc1ccc(C2CC2(Cl)Cl)cc1)C(=O)O` (stereo not drawn), the Potency result in the assay on MCC-13, in the assay on MCC-26, in the assay with MKL-1, with MKL-2, in the assay on UISO and in the assay on WaGa was “inactive” each time. The Potency entry in the assay on C33A and with CAOV3 was “inactive” each time. The molecule was called inactive in the assay on NIH3T3.

On to `CC[C@@]1(O)C(=O)OCc2c1cc1n(c2=O)Cc2cc3c(CN(C)C)c(O)ccc3nc2-1`, for which the Potency was 94.4 nM (active) and 132 nM (active) with MCC-13; 94.4 nM (active) and 418 nM (active) with MCC-26; 21.1 nM (active) and 93.5 nM (active) in the assay on MKL-1; 4.2 nM (active) and 13.2 nM (active) in the assay with MKL-2; 237 nM (active) and 46.9 nM (active) in the assay on UISO; 3.8 nM (active) and 26.4 nM (active) in the assay with WaGa. For the same molecule, the Potency is 2.51 µM (active) and 7.08 µM (active) with C33A; 3.16 µM (active) with CAOV3.

In the case of `CNCCCC12CCC(c3ccccc31)c1ccccc12`, the Potency entry in the assay with MCC-13 and in the assay with MCC-26 was “inactive” in each case. The Potency was 23.5 µM (active) with MKL-2; 29.9 µM (active) and inactive in the assay on WaGa.

Regarding `CC(C)NCC(O)COc1ccc(CCOCC2CC2)cc1` (stereo not drawn), the Potency result in the assay on MCC-13, in the assay with MCC-26, with MKL-1, with MKL-2, with UISO and with WaGa was “inactive” each time. Moreover, the Potency entry with C33A was “inactive”.

As to `COc1cc2nc(N3CCN(C(=O)c4ccco4)CC3)nc(N)c2cc1OC`, the Potency entry in the assay on MCC-13, with MCC-26 and in the assay with C33A was “inactive” in each case. For the same molecule, the Potency in the assay with MKL-1 was 29.6 µM (active); in the assay with MKL-2, 16.6 µM (active); with WaGa, 20.9 µM (active).

Turning to `Clc1ccc2c(c1)C(N1CCNCC1)=Nc1ccccc1O2`, the Potency entry in the assay with MCC-13, in the assay with MCC-26, with MKL-1, with MKL-2, with UISO and in the assay on WaGa was “inactive” in each case. Also, the Potency result in the assay with C33A was “inactive”.

For `O=C1Cc2cc(CCN3CCN(c4nsc5ccccc45)CC3)c(Cl)cc2N1`, the Potency result in the assay on MCC-13, in the assay with MCC-26 and in the assay with C33A was “inactive” throughout. Further, the Potency in the assay with MKL-2 is 11.9 µM (active) and 14.8 µM (active); in the assay with UISO it was 15 µM (active) and inactive. For the same molecule, the molecule was called inactive in the assay on NIH3T3.

Consider `CN(C)CCC=C1c2ccccc2C=Cc2ccccc21`, for which the Potency result in the assay on MCC-13, with MCC-26, in the assay with MKL-1, in the assay with UISO, in the assay on WaGa and in the assay on C33A was “inactive” each time.

With `C[C@@H]1CC(=O)NN=C1c1ccc(NN=C(C#N)C#N)cc1`, the Potency result with MCC-13, in the assay with MCC-26, in the assay on MKL-1, in the assay with C33A and in the assay with CAOV3 was “inactive” throughout. The Potency is 8.41 µM (active) and 7.5 µM (active) in the assay with MKL-2; 21.1 µM (active) in the assay with UISO; 23.7 µM (active) and inactive in the assay on WaGa.

`Clc1ccccc1C(c1ccccc1)(c1ccccc1)n1ccnc1`: the Potency result in the assay with MCC-13, in the assay with MCC-26, in the assay on MKL-1, in the assay on MKL-2, in the assay on UISO and in the assay with CAOV3 was “inactive” each time. The Potency in the assay on WaGa is 23.7 µM (active) and inactive.

In the case of `COc1ccccc1OCCNCC(O)COc1cccc2[nH]c3ccccc3c12` (stereo not drawn), the Potency entry in the assay with MCC-13, with MKL-1, with UISO, in the assay with WaGa, in the assay with C33A and with CAOV3 was “inactive” in each case. For the same molecule, the Potency with MKL-2 was 16.8 µM (active).
